Assay outcomes as filed in PubChem BioAssay.
PLK1 PBD block = PLK1 (human) polo-box domain binding inhibition; 2.8% of 360,000 active; Plk1 PBD binding of FITC phosphopeptide, fluorescence polarization; P53350; Potency, µM, hits mostly inhibitors; further: series mostly up to about 57 µM; nearly all actives have a fitted effect of over 65% in size
Target sequence (P53350 whole entry, looked up, the tested form may be a part): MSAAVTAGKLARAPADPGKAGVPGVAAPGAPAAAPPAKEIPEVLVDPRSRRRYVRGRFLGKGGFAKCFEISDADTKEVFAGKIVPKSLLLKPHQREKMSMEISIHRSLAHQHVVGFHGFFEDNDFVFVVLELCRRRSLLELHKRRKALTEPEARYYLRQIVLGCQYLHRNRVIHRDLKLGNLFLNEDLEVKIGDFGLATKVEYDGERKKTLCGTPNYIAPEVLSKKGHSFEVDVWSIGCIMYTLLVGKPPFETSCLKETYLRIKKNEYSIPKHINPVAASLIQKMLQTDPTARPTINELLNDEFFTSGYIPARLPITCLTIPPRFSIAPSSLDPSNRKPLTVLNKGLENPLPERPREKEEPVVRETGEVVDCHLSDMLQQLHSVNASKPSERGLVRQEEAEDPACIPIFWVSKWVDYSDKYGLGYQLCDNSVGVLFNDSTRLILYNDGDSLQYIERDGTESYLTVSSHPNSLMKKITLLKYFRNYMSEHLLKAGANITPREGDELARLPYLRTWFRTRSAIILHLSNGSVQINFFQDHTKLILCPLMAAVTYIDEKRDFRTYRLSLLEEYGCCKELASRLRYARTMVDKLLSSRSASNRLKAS
JMJD2A Tudor = JMJD2A Tudor domain (human) inhibition; Potency, µM (series often up to 114 µM), most hits filed as inhibitors; 4.4% of 390,000 active; AlphaScreen JMJD2A-Tudor / H3K4me3 peptide binding; further: nearly all actives have a fitted effect of over 50% in size
BAZ2B block = blocks human BAZ2B | 4.4% of 360,000 active | Q9UIF8 | AlphaScreen BAZ2B-H3K14Ac peptide displacement | Potency, µM (top dose mostly 114 µM), hits mostly inhibitors; further: nearly all actives have a fitted effect of over 60% in size
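AlphaScreen displacement: compounds (up to 110uM) incubated 30 min at room temperature with a preformed 50 nM BAZ2B/50 nM biotinylated H3K14Ac peptide complex in PBS pH 7.4 with Tween-20. Donor and acceptor beads at 10 ug/mL final added, 20 min light-protected before reading.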
HP1b binding inh = blocks HP1-beta chromodomain binding to methylated histone tails; P83916; AlphaScreen HP1-beta / biotin-H3K9me3 peptide binding; Potency, µM (doses to about 114 µM), usual class: inhibitors; 0.56% of 390,000 active; AID 540317; further: nearly all actives have a fitted effect of over 70% in size
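HP1-beta protein (50 nM final) preincubated 30 min at room temperature with biotinylated H3(1-18)K9me3 peptide (50 nM) in PBS pH 7.4, 0.01% Tween-20, then compound added for 30 min. AlphaScreen streptavidin donor/nickel chelate acceptor beads (10 ug/mL final), 30 min dark, luminescence read.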
G9a block = blocks human histone lysine methyltransferase G9a. Potency, µM (highest dose often 102 µM), actives largely listed as inhibitors. G9a H3K9 monomethylation, AlphaScreen, 2 h. 8.8% of 350,000 active; further: nearly all actives have a fitted effect of over 75% in size
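Chemiluminescent proximity detection of H3K9 monomethylation, read after 10 min bead incubation in the dark. Reaction: 20 nM G9a, 500 nM biotin-H3K9 peptide, 20 uM SAM cofactor, 2 h, room temperature, following 15 min enzyme-compound preincubation.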
ALOX12 inh = blocks human arachidonate 12S-lipoxygenase. Potency, µM (doses to about 108 µM), most hits filed as inhibitors. P18054. AID 1671190. 1.1% of 580,000 active. purified 12hLO, xylenol orange hydroperoxide absorbance
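Purified human 12hLO at 150 nM in 25 mM Hepes, 0.01% Triton X-100, pH 7.0, preincubated 15 min at room temperature with compound. Reaction started with 40 uM arachidonic acid, 30 min at room temperature. Hydroperoxide measured by Fe-xylenol orange, 573/405 nm absorbance ratio.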
Numbers stand for hits; 0 = inactive; ? = inconclusive; - = not tested or not shown; [ ] = another dose, or the depositor's remark. Only some compounds are listed: those with a hit (about 9% of all), similar ones and a draw of the others. The call rests on the fitted dose curve; in most records, active means well fitted curve in the direction sought with a large enough effect; inconclusive means small, poorly fitted or top-dose-only effect, or another doubt; inactive means no such curve, though single readings can be large; an effect the other way counts as inactive or inconclusive.

SMILES	PLK1 PBD block	JMJD2A Tudor	BAZ2B block	HP1b binding inh	G9a block	ALOX12 inh
Cc1cnc(NC(=O)CSc2nnc(N)s2)s1	0	?	0	0	0	0
Cc1ccc2nc(-c3cccc(NC(=O)c4cc([N+](=O)[O-])ccc4N4CCOCC4)c3)oc2c1	-	-	-	-	-	0
CC(=O)c1c(C(C)=O)c(C)n(Cc2ccccc2)c1C	0	0	0	0	0[12.7 µM]	0
COc1ccc(N2CCN(c3nc4cc(C)ccc4cc3C=O)CC2)cc1	0	22µM	13µM	?	25µM	0
O=C(O)C1=CC[C@@H](c2ccc(Cl)cc2)N(S(=O)(=O)c2ccc(Cl)cc2)[C@H]1c1cccc(Cl)c1	30µM	0	0	0	0[2.33 µM]	?
COc1cc(Nc2ncc3c(n2)CCN(Cc2cccc(C)c2)C3)cc(OC)c1	-	?	?	0	0[12.7 µM]	0
C/C(=C\C(=O)c1ccc(Br)cc1)Nc1cccc(Cl)c1	0	0	-	0	-	0
COc1ccc(C)c2sc(N(CCN(C)C)C(=O)c3ccc(S(=O)(=O)N(C)c4ccccc4)cc3)nc12	0	-	-	-	-	0
O=C1S/C(=C\c2ccccn2)C(=O)N1Cc1ccccc1F	0	0	0	0	18µM	?
COc1ccc(-n2cc(CNCCc3ncc(C)[nH]3)c(-c3ccccc3Cl)n2)cc1	0	0	?	0	35µM	0
CCn1c(CSc2nc3ccccc3s2)n[nH]c1=S	0	11µM	0	0	2.8µM	32µM
Cc1nn(C)c(C(=O)N/N=C/c2ccccc2)c1[N+](=O)[O-]	0	0	0	0	0	0
O=C(CSc1n[nH]c(-c2ccccn2)n1)Nc1ccccc1	0	4µM	?	0	-	0
CC(C)(C)c1ccc(NC(=O)Nc2ccc(F)cc2)cc1	27µM	35µM	0	0	0	?
CC(=O)c1cccc(NC(=O)c2cc3ccccn3n2)c1	0	0	0	0	0	0
Cc1nc(SCC(=O)Nc2cc(Cl)ccc2[N+](=O)[O-])nc(C)c1C	0	?	39.8µM	?	?	0
N#C/C(=C(/O)CSc1nnc(Cc2cccs2)n1C1CCCCC1)c1nc2ccccc2[nH]1	0	0	0	0	?	0
Cc1ccc(Nc2nc(N)nc(CSc3nncn3C)n2)cc1	0	0	0	0	0	0
O=C(NCc1ccccn1)C1(C(F)(F)F)C/C(=C\Cc2ccccc2)CCCO1 (stereo not given)	-	31.6µM	-	0	-	-
Cc1ccccc1CS(=O)(=O)c1nnc([C@H](CC(C)C)NC(=O)OC(C)(C)C)o1	8.9µM	0	0	0	35µM	0
CCCC(=O)Nc1ccc(Cl)c(NC(=O)CC)c1	27µM	?	0	?	0	0
CC1C(c2ccccc2)=[N+]([O-])C(C)(c2ccc(Br)cc2)N1O (stereo not given)	-	-	-	-	-	0
CCn1c(C)c(/C=N/Nc2nc3ccccc3s2)c2ccccc21	0	31.6µM	15.8µM	?	39.8µM	0
C[N+]1(CC(=O)OCCCC2CCCCC2)CCOCC1	-	-	-	-	-	11.2µM
COc1cccc(-n2nc3c(=S)[nH]nc(C)c3c2C)c1	0	0	0	0	0[2.33 µM]	0
SMILES	PLK1 PBD block	JMJD2A Tudor	BAZ2B block	HP1b binding inh	G9a block	ALOX12 inh
CCCCCCOc1ccc(C(=O)CCN(C)C)cc1	-	-	-	-	-	32µM
COc1ccc(CNC(=O)C2CCN(S(=O)(=O)N3CC(C)CC(C)C3)CC2)cc1 (stereo not given)	0	0	0	0	0	0
NC(=O)COc1ccc(NC(=O)c2nn(Cc3ccccc3)c(=O)c3ccccc23)cc1	-	-	-	-	-	0
O=C(CCC1CCCN(C(=O)c2ccc3c(c2)OCCO3)C1)NCc1ccccc1F (stereo not given)	0	0	0	0	0	0
Cc1ccc(NC(=O)CCC(=O)c2ccc(Cl)s2)nc1	0	0	56µM	0	0[12.7 µM]	?
CCCCCCCCC[n+]1cccc2c3ccccc3ccc21	0	0	0	0	-	-
COC(=O)[C@@H]1CC[C@H](C)[C@@H](c2ccc(C)cc2)N1C(=O)c1ccc(/C=N/O[C@@H](C)CN2CCCCc3nc(C)c(C)cc32)cc1	-	-	0	-	32µM	-
